A selection: hits, their analogues and other compounds. The true share with any hit is near 4%.
Mtb FBA inh: Mtb FBA enzyme inhibitors, primary screen, biochemical, fluorescence, strain H37Rv; AID 588726, 2011; purified M. tuberculosis FBA, fluorescence read-out; 2.3% of 360,000 active; Fructose-bisphosphate aldolase (Mycobacterium tuberculosis (strain ATCC 25618 / H37Rv)), …; inhibition, % at 1 µM;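 further: 0% = vehicle and 100% = reference inhibitor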
Target sequence (P9WQA3 whole entry, looked up): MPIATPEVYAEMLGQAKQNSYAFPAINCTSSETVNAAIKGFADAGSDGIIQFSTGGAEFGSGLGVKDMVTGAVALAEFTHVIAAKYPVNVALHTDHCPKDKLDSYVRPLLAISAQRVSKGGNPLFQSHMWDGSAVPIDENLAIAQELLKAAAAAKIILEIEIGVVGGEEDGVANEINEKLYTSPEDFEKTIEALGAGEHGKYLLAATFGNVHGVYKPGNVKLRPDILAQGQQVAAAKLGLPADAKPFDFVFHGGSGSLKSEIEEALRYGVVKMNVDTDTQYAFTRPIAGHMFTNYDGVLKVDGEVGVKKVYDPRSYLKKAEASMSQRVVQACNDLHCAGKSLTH
Mtb UGM inh: M. tuberculosis UGM enzyme inhibitors, primary screen, biochemical, fluorescence polarization, single point; purified UGM, fluorescence polarization probe displacement; inhibition, % at 10 µM; 0.06% of 320,000 active; AID 504406, 2011; in the data active means inhibition above about 10%, passing the limit was not always enough
RecA splice inh: Mtb RecA intein splicing inhibitors, primary screen, biochemical, fluorescence, HTS; Protein RecA (Mycobacterium tuberculosis (strain ATCC 25618 / H37Rv)), P9WHJ3; cell-free RecA intein splicing; inhibition, % (test concentration not listed); 0.75% of 290,000 active; AID 2221, 2009; in the data active means inhibition above about 30%;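 further: 0% = vehicle wells and 100% = reference inhibitor control wells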
GDH-TPI counter-1: GDH-TPI coupling enzyme inhibitors, primary screen, artefact control for M. tuberculosis FBA inhibitor project, biochemical, absorbance, full deck. inhibition, % at 4.8 µM. GDH-TPI coupled enzyme counterscreen, NADH absorbance. 1.2% of 360,000 active. AID 588335, 2011; in the data active means inhibition above about 30%;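 further: 0% = DMSO wells and 100% = wells lacking the enzyme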
Rv3671c inh: Rv3671c serine protease inhibitors, primary screen, biochemical, fluorescence polarization, M. tuberculosis H37Rv | P9WHR9 | inhibition, % at 5.96 µM | 0.048% of 320,000 active; in the data active means inhibition above about 38%;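 further: extracellular domain of Rv3671c used as enzyme; 0% = enzyme with DMSO and 100% = no enzyme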
Mtb betalactam: beta-lactam sensitization of Mtb H37Rv, H37Rv. inhibition, % at 25 µM. M. tuberculosis H37Rv growth with meropenem, percent inhibition. 0.27% of 330,000 active; call rule not given here;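 further: growth measured after seven days incubation then overnight dye step; 0% = bacteria only wells and 100% = bacteria with antibiotic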
Mtb FBA inh conf: M. tuberculosis aldolase blockers, biochemical, fluorescence, strain H37Rv, confirmation. shares compounds with Mtb FBA inh. 78% of 5,600 active. inhibition, % at 1 µM. purified M. tuberculosis FBA, fluorescence read-out;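 further: 0% = vehicle wells and 100% = reference inhibitor wells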
GDH-TPI counter-2: GDH-TPI coupling enzyme inhibitors, artefact control for M. tuberculosis FBA inhibitor project, biochemical, fluorescence, high throughput; GDH-TPI coupled enzyme counterscreen; shares compounds with Mtb FBA inh; inhibition, % at 1 µM; AID 652141, 2013; 81% of 5,600 active; in the data active means inhibition above about 10%
GDH-TPI DR: GDH-TPI coupling enzyme inhibitors, dose response, artefact control for M. tuberculosis FBA inhibitor project, biochemical, fluorescence, IC50 | AID 652145, 2013 | 79% of 170 active | shares compounds with Mtb FBA inh | GDH-TPI coupled enzyme assay, artifact counterscreen | IC50, µM; call rule not given here
An asterisk follows results filed as active; i = inactive; . = not tested or not shown; + = active, no number. Unless noted, no stated cut-off is given here; in the data, active means inhibition above about 27%; inactive means the rest.

SMILES	Mtb FBA inh	Mtb UGM inh	RecA splice inh	GDH-TPI counter-1	Rv3671c inh	Mtb betalactam	Mtb FBA inh conf	GDH-TPI counter-2	others
Cc1ccc(-n2nc3ccc(N)cc3n2)cc1C	27*	-1	-16	12	-26	1	15	10	GDH-TPI DR=1.5*
CCN1CCN(c2cc(C)c3cc(NC(=S)N4CCOCC4)ccc3n2)CC1	22	-4	-7	13	2	-6	.	.
CCN(C[C@H]1N[C@@](Cc2ccccc2)(C(=O)OC)[C@H]2C(=O)N(C)C(=O)[C@@H]12)C(=O)C1CCCCC1	5	.	.	14	6	0	.	.
CCc1ccc(C(=O)NNC(=O)c2cc(S(=O)(=O)N(C)C)ccc2N2CCCC2)cc1	-3	0	2	11	-8	-18	.	.
O=C(CCN1CCCCO1)N1CCCC(Nc2ccc(F)cc2)C1 (centres undefined)	2	-1	-2	2	2	-4	.	.
CSC1=N/C(=C/c2cccnc2)C(=O)N1Cc1ccc(Cl)cc1	14	0	-3	12	1	-8	.	.
O=C(O)C1CSC(c2ccc3c(c2)OCO3)N1 (centres undefined)	42*	4	0	0	-4	-1	-6	-4
Clc1cccc(-c2ccc(-c3nc4ccccn4c3NCc3ccccc3)cc2)c1	40*	.	.	15	7	91	152*	117*
Cc1nn(Cc2ccccc2)c(C)c1/C=N/NC(=O)c1ccncc1	-5	-2	-3	-6	-2	99	.	.
CC(=O)N1N=C(c2cccc(NS(C)(=O)=O)c2)CC1c1ccc2c(c1)OCO2 (centres undefined)	-2	0	.	4	-5	0	.	.
COc1ccc(Cl)c2sc(N3CCN(C(C)=O)CC3)nc12	1	4	-2	7	1	-3	.	.
CSc1cccc(N2C(=O)C3CCCN3C2=S)c1 (centres undefined)	-3	-1	-1	-4	-4	-1	.	.
COC(=O)C1=CN(CC2CCCO2)C=C(C(=O)OC)C1c1cc(OC)c(OC)c(OC)c1 (centres undefined)	52*	0	-76	18	-5	-9	0	-5
O=C(c1ccc(-n2cncn2)c([N+](=O)[O-])c1)N1CCN(S(=O)(=O)c2ccc(F)c(F)c2)CC1	-2	2	-1	-21	-3	-16	.	.
Cc1ccc(C2CC(c3ccccc3)=NN2c2ccccc2)o1 (centres undefined)	43*	1	1	6	3	8	15	8	GDH-TPI DR=1.3*
Nc1cccc2nc3ccccc3cc12	75*	.	i	2	12	40	-1	2
O=C(Cc1nc2ccccc2[nH]1)c1ccc(Cl)cc1	0	6	.	7	3	4	.	.
COc1ccc(-c2cc(C(=O)NCC3CCCO3)c3cc(C(C)C)ccc3n2)cc1 (centres undefined)	67*	-2	-1	24	-8	98	10	-3	GDH-TPI DR=1.6*
COc1cc2c(C(=O)O)c(C)n(-c3ccccc3)c2c2ccccc12	20	-4	-4	6	0	18	.	.
Cc1ccc(C)c(C(O)c2ncc(-c3cccc(C(F)(F)F)c3)[nH]2)c1 (centres undefined)	0	.	.	8	.	.	.	.
CCOC(=O)N1CCC(N2CCCC(C(=O)c3ccc4cc(OC)ccc4c3)C2)CC1 (centres undefined)	107*	1	4	3	4	99	116*	91*
COC1(OC)N=C(N)C2(C#N)C(c3ccc(F)cc3)C12C#N (centres undefined)	5	1	0	-5	-5	-12	.	.
CS(=O)(=O)Nc1ccccc1-c1cccc2nccn12	40*	.	.	-1	.	.	58*	39*
COCC1OC(OC(C)C(O)c2cnc3nc(N)[nH]c(=O)c3n2)C(O)C(OC)C1O (centres undefined)	103*	.	.	-4	.	.	92*	66*
COCCCNC(=O)c1cn(CCOC)c(=O)c2c1c1ccccc1n2C	37*	1	-2	11	4	-5	90*	96*
SMILES	Mtb FBA inh	Mtb UGM inh	RecA splice inh	GDH-TPI counter-1	Rv3671c inh	Mtb betalactam	Mtb FBA inh conf	GDH-TPI counter-2	others
CCCCCC(=O)Nc1c2c(nc3ccccc13)CCC2	2	0	-2	-1	1	27	.	.
CCOC(=O)c1cccc(C(=O)OCC)n1	-6	1	0	1	0	-6	.	.
CC(=O)OCCn1c(C)[n+](CCOC(C)=O)c2cc(Cl)c(Cl)cc21	-1	1	-2	12	-4	-8	.	.
O=Cc1ccc2c(c1)OCCOCCOCCOCCO2	-1	.	.	11	.	.	.	.
COCCN1C=C(C(=O)OC)C(c2ccc(OC)c(OC)c2)C(C(=O)OC)=C1	29*	0	3	10	9	-3	135*	98*
CC(=O)OCC1OC(Sc2cccc3cccnc23)C(OC(C)=O)C(OC(C)=O)C1OC(C)=O (centres undefined)	36*	1	0	-3	-1	-10	+	159*
O=C(COC(=O)C12CC3CC(CC(Br)(C3)C1)C2)Nc1cccnc1Cl	32*	1	3	15	-4	-1	59*	49*
Cc1ccc(S(=O)(=O)N2CCN(C(=O)CNC(=O)c3ccc(Br)o3)CC2)cc1	2	1	2	-10	-7	-2	.	.
CC1(C)Cc2nc(NC3CCCCC3)c(C#N)cc2CO1	36*	0	6	11	4	5	127*	111*
OCc1ccc2c(c1)c(-c1ccc3c(c1)OCCO3)c(-c1ccccc1)n2-c1ccccc1	62*	0	.	-2	5	72	10	3	GDH-TPI DR=1.4*
COc1ccc(-c2oc3ccccc3c(=O)c2OCC(=O)O)cc1	98*	7	-3	35*	5	1	+	163*
Cc1ccc(C)c(NC(=S)Nc2cccc3cnccc23)c1	6	3	2	2	-12	6	.	.
COc1ccc(CCN2CC(C(=O)NCc3cccc4[nH]ccc34)CCC2=O)cc1 (centres undefined)	3	1	3	6	8	-7	.	.
CC(=O)Nc1ccc(S(=O)(=O)NCCC(=O)OCc2ccc([N+](=O)[O-])cc2)cc1	-1	1	-2	3	4	-11	.	.
Cc1oc2c(CN3CCCCC3C)c(O)ccc2c(=O)c1-c1ccc(Br)cc1 (centres undefined)	108*	0	-4	11	.	3	118*	97*
CC(Oc1ccc2ccc(=O)oc2c1)C(=O)NCCN1CCOCC1 (centres undefined)	28*	3	-4	21	-3	4	151*	110*
